PubChem BioAssay (EPA / NIEHS)
Calls of active or inactive are those of the source. How the source made its calls: active means hit-call score of the fitted dose curve at least 0.9, where 1 is the maximum; inactive means score below 0.9.

Tests used:
[1] = read-out: Tissue Factor, F3 (gene 2152); assay: BSK_CASM3C_TissueFactor: BioMAP Diversity Plus: CASM3C Assay for Tissue Factor Biomarker Activity (AID 2283052); settings: primary human coronary artery smooth muscle cells; actives raise or lower the signal;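 further: cell surface tissue factor protein level read by ELISA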
[2] = read-out: Interferon-gamma inducible Protein 10 (IP10), CXCL10 (gene 3627); assay: BSK_hDFCGF_IP10: BioMAP Diversity Plus: hDFCGF Assay for Interferon-gamma inducible Protein 10 (IP10) Biomarker Activity (AID 2283053); settings: primary human foreskin fibroblasts; actives raise or lower the signal
How it was run: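 Human foreskin fibroblast primary cells (hDFCGF system) were dosed with chemical and assayed at 24 h; IP-10 measured by ELISA. Activity fitted bidirectionally relative to DMSO negative control as baseline.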

[3] = read-out: Urokinase-type plasminogen activator receptor (uPAR), PLAUR (gene 5329); assay: BSK_CASM3C_uPAR: BioMAP Diversity Plus: CASM3C Assay for Urokinase-type plasminogen activator receptor (uPAR) Biomarker Activity (AID 2283054); settings: primary human coronary artery smooth muscle cells; actives raise or lower the signal;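 further: cell-surface uPAR protein level quantified by ELISA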
[4] = read-out: Vascular cell adhesion molecule 1 (VCAM1), VCAM1 (gene 7412); assay: BSK_CASM3C_VCAM1: BioMAP Diversity Plus: CASM3C Assay for Vascular cell adhesion molecule 1 (VCAM1) Biomarker Activity (AID 2283055); settings: primary human coronary artery smooth muscle cells; actives raise or lower the signal;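 further: VCAM-1 protein level quantified by ELISA on the cells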
[5] = read-out: Epidermal growth factor receptor (EGFR), EGFR (gene 1956); assay: BSK_hDFCGF_EGFR: BioMAP Diversity Plus: hDFCGF Assay for Epidermal growth factor receptor (EGFR) Biomarker Activity (AID 2283057); settings: primary human foreskin fibroblasts; actives raise or lower the signal
How it was run: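 Primary human foreskin fibroblasts were exposed to compound for 24 h, after which cell-surface EGFR was quantified by ELISA. Activity was fitted bidirectionally against the DMSO negative control as baseline.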

[6] = read-out: Interleukin-8 (IL8), CXCL8 (gene 3576); assay: BSK_hDFCGF_IL8: BioMAP Diversity Plus: hDFCGF Assay for Interleukin-8 (IL8) Biomarker Activity (AID 2283058); settings: primary human foreskin fibroblasts; actives raise or lower the signal
How it was run: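 IL-8 levels read by ELISA at 24 hours after dosing human skin fibroblast cultures. Parallel SRB staining assessed overt cytotoxicity, and gain or loss of signal was fitted against DMSO control.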

[7] = BSK_hDFCGF_Proliferation: Cell Proliferation Assessment in the BioMAP Diversity Plus: hDFCGF Assay (AID 2283059); settings: primary human foreskin fibroblasts;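 further: curves fitted for both rise and fall of signal versus DMSO baseline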
How it was run: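 Total protein read at 560 nm after 0.1% SRB staining of TCA-fixed human skin fibroblasts, […]. Activity is fitted in both directions relative to DMSO as baseline.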

[8] = read-out: Macrophage colony-stimulating factor (MCSF), CSF1 (gene 1435); assay: BSK_hDFCGF_MCSF: BioMAP Diversity Plus: hDFCGF Assay for Macrophage colony-stimulating factor (MCSF) Biomarker Activity (AID 2283060); settings: primary human foreskin fibroblasts; actives raise or lower the signal
How it was run: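 M-CSF levels read by ELISA at 24 h post-dosing in human skin fibroblasts. Parallel cultures stained with SRB assessed cytotoxicity at the same time point; response fitted in both directions against the DMSO baseline.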

[9] = BSK_hDFCGF_SRB: Viability Assessment in the BioMAP Diversity Plus: hDFCGF Assay (AID 2283061); settings: primary human foreskin fibroblasts;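 further: cells exposed to compound for 24 h before the read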
How it was run: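 Viability was read as total protein: after 10% TCA fixation, wells were stained with 0.1% sulforhodamine B and read at 560 nm. Primary human foreskin fibroblasts were dosed for 24 h, with bidirectional fitting versus DMSO.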

[10] = read-out: TIMP metallopeptidase inhibitor 1 (TIMP1), TIMP1 (gene 7076); assay: BSK_hDFCGF_TIMP1: BioMAP Diversity Plus: hDFCGF Assay for TIMP metallopeptidase inhibitor 1 (TIMP1) Biomarker Activity (AID 2283062); settings: primary human foreskin fibroblasts; actives raise or lower the signal
How it was run: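 TIMP-1 measured by ELISA 24 h after chemical dosing of primary human skin fibroblasts, with gain or loss fitted relative to DMSO. Parallel SRB staining (560 nm) monitored overt cytotoxicity.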

[11] = read-out: Monokine induced gamma interferon (MIG), CXCL9 (gene 4283); assay: BSK_hDFCGF_MIG: BioMAP Diversity Plus: hDFCGF Assay for Monokine induced gamma interferon (MIG) Biomarker Activity (AID 2283063); settings: primary human foreskin fibroblasts; actives raise or lower the signal
How it was run: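 Human primary foreskin fibroblasts in the hDFCGF system, exposed to test chemical for 24 h; MIG measured by ELISA. Bidirectional curve fitting against DMSO negative control as activity baseline.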

[12] = read-out: Matrix Metallopeptidase 1 (MMP1), MMP1 (gene 4312); assay: BSK_hDFCGF_MMP1: BioMAP Diversity Plus: hDFCGF Assay for Matrix Metallopeptidase 1 (MMP1) Biomarker Activity (AID 2283064); settings: primary human foreskin fibroblasts; actives raise or lower the signal
How it was run: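 Primary human foreskin fibroblasts in the hDFCGF system were dosed with test chemical, and MMP1 was measured by ELISA 24 h later. Values come from bidirectional curve fitting against the DMSO baseline.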

[13] = read-out: Vascular cell adhesion molecule 1 (VCAM1), VCAM1 (gene 7412); assay: BSK_hDFCGF_VCAM1: BioMAP Diversity Plus: hDFCGF Assay for Vascular cell adhesion molecule 1 (VCAM1) Biomarker Activity (AID 2283065); settings: primary human foreskin fibroblasts; actives raise or lower the signal;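 on AC50: VCAM-1 protein level quantified by ELISA after 24 h chemical exposure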
How it was run: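 ELISA readout of VCAM-1 on human dermal fibroblast primary cultures, 24 h after chemical exposure. Gain or loss of signal fitted in both directions against DMSO baseline.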

[14] = read-out: Intercellular Adhesion Molecule 1 (ICAM1), ICAM1 (gene 3383); assay: BSK_KF3CT_ICAM1: BioMAP Diversity Plus: KF3CT Assay for Intercellular Adhesion Molecule 1 (ICAM1) Biomarker Activity (AID 2283067); settings: primary human keratinocytes with fibroblasts; actives raise or lower the signal
How it was run: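 Cell-surface ICAM-1 was measured by ELISA 24 h after dosing primary human skin keratinocytes co-cultured with fibroblasts. Parallel SRB staining tracked overt cytotoxicity. Gain or loss of signal was fitted relative to DMSO.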

[15] = read-out: Interferon-gamma inducible Protein 10 (IP10), CXCL10 (gene 3627); assay: BSK_KF3CT_IP10: BioMAP Diversity Plus: KF3CT Assay for Interferon-gamma inducible Protein 10 (IP10) Biomarker Activity (AID 2283068); settings: primary human keratinocytes with fibroblasts; actives raise or lower the signal
How it was run: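 Human keratinocyte plus foreskin fibroblast primary co-culture exposed to test chemical for 24 h; IP-10 measured by ELISA. Concentration-response fitted bidirectionally against DMSO control as baseline.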

[16] = BSK_KF3CT_SRB: Viability Assessment in the BioMAP Diversity Plus: KF3CT Assay (AID 2283069); settings: primary human keratinocytes with fibroblasts;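 further: total protein by sulforhodamine B staining as a cytotoxicity measure; read 24 h after compound addition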
How it was run: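 Human primary keratinocyte plus foreskin fibroblast co-culture exposed to chemicals for 24 h. Total protein measured by 0.1% sulforhodamine B staining after 10% TCA fixation, read at 560 nm; bidirectional fitting versus DMSO baseline.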

[17] = read-out: Interleukin-1 alpha (IL1a), IL1A (gene 3552); assay: BSK_KF3CT_IL1a: BioMAP Diversity Plus: KF3CT Assay for Interleukin-1 alpha (IL1a) Biomarker Activity (AID 2283070); settings: primary human keratinocytes with fibroblasts; actives raise or lower the signal
How it was run: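 Human keratinocyte plus foreskin fibroblast primary co-culture, sampled 24 h after chemical dosing. IL-1a measured by ELISA; responses fitted bidirectionally against DMSO baseline (negative control), so gain or loss of signal both count.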

[18] = read-out: Collagen III, COL3A1 (gene 1281); assay: BSK_hDFCGF_CollagenIII: BioMAP Diversity Plus: hDFCGF Assay for Collagen III Biomarker Activity (AID 2283056); settings: primary human foreskin fibroblasts; actives raise or lower the signal
How it was run: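 ELISA readout of Collagen III in human dermal (foreskin) fibroblasts, taken 24 h post-treatment. Gain or loss relative to DMSO vehicle fitted in both directions.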

[19] = read-out: Plasminogen activator inhibitor-1 (PAI1), SERPINE1 (gene 5054); assay: BSK_hDFCGF_PAI1: BioMAP Diversity Plus: hDFCGF Assay for Plasminogen activator inhibitor-1 (PAI1) Biomarker Activity (AID 2283066); settings: primary human foreskin fibroblasts; actives raise or lower the signal
How it was run: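 Human foreskin fibroblasts in the hDFCGF system were dosed with compound for 24 h; PAI-1 was quantified by ELISA. Bidirectional curve fitting used DMSO as negative control and baseline.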

[20] = read-out: TIMP metallopeptidase inhibitor 2 (TIMP2), TIMP2 (gene 7077); assay: BSK_KF3CT_TIMP2: BioMAP Diversity Plus: KF3CT Assay for TIMP metallopeptidase inhibitor 2 (TIMP2) Biomarker Activity (AID 2283071); settings: primary human keratinocytes with fibroblasts; actives raise or lower the signal
How it was run: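 Human primary keratinocyte/foreskin fibroblast co-culture dosed with chemical and sampled at 24 h. TIMP-2 levels quantified by ELISA; bidirectional fitting against DMSO negative control as baseline.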

Measured: AC50

COC(=O)[C@H]1[C@H]2C[C@@H]3c4[nH]c5cc(OC)ccc5c4CCN3C[C@H]2C[C@@H](OC(=O)c2cc(OC)c(OC)c(OC)c2)[C@@H]1OC
active: [7] 16.9 µM
not listed: [18] | [19] | [20]
inactive: all other assays above

CC(=O)O[C@]1(C(C)=O)CC[C@H]2[C@@H]3C=C(Cl)C4=CC(=O)[C@@H]5C[C@@H]5[C@]4(C)[C@H]3CC[C@@]21C
active: [18] 27 µM | [7] 17 µM | [19] 1.74 µM
not listed: [8] | [10] | [15] | [20]
inactive: all other assays above

C/C=C/C=C/C(=O)O
not listed: [10]
inactive: all other assays above

CC(=O)OC1CC(C)OC(C)O1 (stereo unspecified)
active: [19] 0.523 µM
not listed: [10]
inactive: all other assays above

NC(=Nc1ccccc1)Nc1ccccc1
active: [7] 30.3 µM | [8] 9.15 µM | [12] 3.71 µM
not listed: [10] | [11] | [20]
inactive: all other assays above

COC(=O)CCC(=O)OC
not listed: [10]
inactive: all other assays above

O=C1c2c(O)cccc2Cc2cccc(O)c21
inactive: [1] | [3] | [4] | [5] | [6] | [7] | [12] | [19] | [16]
active: [2] 17.1 µM | [18] 30.7 µM | [8] 17.1 µM | [9] 7.76 µM | [11] 15.7 µM | [13] 20 µM | [14] 25.1 µM | [15] 28.8 µM | [17] 18.9 µM | [20] 20 µM
